Reference: PubChem BioAssay (NCATS)
Records with an inconclusive call do not appear. Active and inactive are the calls of the source. Calls come from the whole dose curve; as a rule, active = well fitted inhibition curve with a large enough effect; inconclusive = small, poorly fitted or top-dose-only effect; inactive = no such curve, though single readings can be large or run the other way.

Assay: BET inhibitor-based combinations targeting novel dependencies in MECOM-rearranged (r) AML: HNT-34 cell line (AID 2202234); note: nearly all actives have a fitted effect of over 35% in size
Conditions: HNT-34 AML viability, CellTiter-Glo luminescence, 48 h; series mostly up to 46 µM
Method in brief: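 Luminescent ATP readout (CellTiter-Glo, 15 min at room temperature) after 48 hr drug exposure gave viability. Dose-response curves, normalized to DMSO and empty-well controls, were summarized as area under the curve and its mean-centred Z-score.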
Potency is the fitted concentration of half-maximal effect.

Structure (SMILES) | Potency
CCc1cc(/C(C)=N/OCc2ccc(C3CCCCC3)c(C(F)(F)F)c2)ccc1CN1CC(C(=O)O)C1 | inactive
O=C(c1ccc(Nc2nc(C3CC3)cn3c(-c4cn[nH]c4)cnc23)c(F)c1)N1CCOCC1 | 5.25 µM (active)
COc1ccc2c(c1)CC[C@@H]1[C@@H]2CC[C@]2(C)[C@@H](NCCCCCCN3C(=O)C=CC3=O)CC[C@@H]12 | inactive
COc1cc(=C2C=c3ccccc3=N2)[nH]/c1=C/c1[nH]c(C)cc1C | 3.72 µM (active)
NC(CO)(CO)CCc1ccc(Sc2cccc(OCc3ccccc3)c2)cc1Cl | 18.6 µM (active)
CC[C@@]1(O)C(=O)OCc2c1cc1n(c2=O)Cc2c-1nc1cc(F)c(C)c3c1c2[C@@H](N)CC3 | 0.003 µM (active)
CC#Cc1cncc(-c2ccc3c(c2)[C@@]2(N=C(C)C(N)=N2)C2(CCC(OC)CC2)C3)c1 (some centres not stated) | inactive
COc1cc(OC)cc(N2CCN(C(=O)Nc3nc4cc(F)ccc4nc3OC)CC2)c1 | 0.833 µM (active)
CN(C)C/C=C/C(=O)Nc1cc2c(Nc3ccc(F)c(Cl)c3)ncnc2cc1O[C@H]1CCOC1 | 2.95 µM (active)
CN1C/C=C/CCOc2cccc(c2)-c2ccnc(n2)Nc2cccc(c2)C1 | 0.417 µM (active)
CCN(C(=O)c1ccccc1OC)c1cc2c(cc1N1CCNC[C@H]1C)n(C)c(=O)n2C | inactive
COC(=O)[C@H](CCCN=C(N)N)NS(=O)(=O)c1ccc(C)cc1 | inactive
O=C(Nc1ccccc1)Nc1ccc(-c2ccc(C(=O)[C@@H]3CCC[C@H]3C(=O)O)cc2)cc1 | inactive
O=c1sn(-c2cccc3ccccc23)c(=O)n1Cc1ccccc1 | inactive
C[C@@H](Oc1ccc2[nH]nc(/C=C/c3cnn(CCO)c3)c2c1)c1c(Cl)cncc1Cl | 0.662 µM (active)
C/C=C/C/C=C/CCC(=O)[C@H]1O[C@H]1C(N)=O | 14.8 µM (active)
CCOc1cc(/C=C2/C(=O)N(c3ccccc3)N=C2C)cc(Cl)c1OCC(=O)OC | inactive
N#Cc1ccc(N(Cc2ccc(Br)cc2)n2cnnc2)cc1 | 16.6 µM (active)
O=C([O-])C[O-].[Pt+2] | inactive
CSC[C@H]1CN(Cc2c[nH]c3c(N)ncnc23)C[C@@H]1O | inactive
COc1nc(OCc2cccc(-c3ccccc3)c2C)ccc1CNCCNC(C)=O | 26.3 µM (active)
CN(C)CC[C@H](CSc1ccccc1)Nc1ccc(S(=O)(=O)NC(=O)c2ccc(N3CCN(Cc4ccccc4-c4ccc(Cl)cc4)CC3)cc2)cc1[N+](=O)[O-] | 1.86 µM (active)
